Reference: PubChem BioAssay (NCI)
This is part of a sample that, as a whole, favours compounds with a hit. Of some 83,000 tested, about 20% had one in any assay.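 Compound tested at a single concentration for 48 hours in 96-well plates; a percent growth value below 10 was scored as active.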 Activity calls are given as the source filed them.

Tests used:
Test in all cases: NCI-60 one-dose screen, 48 h (100 = growth as untreated, 0 = no growth, -100 = all killed)
Settings in all cases: 10 µM unless noted
[1] = tested on: SK-MEL-2 melanoma
[2] = tested on: EKVX NSCLC
[3] = tested on: SN12C renal
[4] = tested on: UO-31 renal
[5] = tested on: TK-10 renal
[6] = tested on: ACHN renal
[7] = tested on: CAKI-1 renal
[8] = tested on: CCRF-CEM leukemia
[9] = tested on: MOLT-4 leukemia
[10] = tested on: SR leukemia
[11] = tested on: RPMI-8226 leukemia
[12] = tested on: OVCAR-8 ovarian
[13] = tested on: OVCAR-5 ovarian
[14] = tested on: OVCAR-4 ovarian
[15] = tested on: SK-OV-3 ovarian
[16] = tested on: IGROV1 ovarian
[17] = tested on: OVCAR-3 ovarian
[18] = tested on: HS 578T breast
[19] = tested on: NCI/ADR-RES ovarian

Measured: growth

C/C(=N\NC(=O)CSc1nc2ccccc2c(=O)n1Cc1ccc(S(N)(=O)=O)cc1)c1ccc(F)cc1
inactive: [1] 111% | [2] 90.9% | [3] 101% | [4] 84.5% | [5] 102% | [6] 105% | [7] 95% | [8] 106% | [9] 107% | [10] 100% | [11] 112% | [12] 101% | [13] 96.4% | [14] 99.8% | [15] 111% | [16] 106% | [17] 115% | [18] 102% | [19] 104%

CC(=O)O[C@H]1Cc2c([nH]c3ccccc23)[C@@H](c2ccc(Cl)cc2)N1C(=O)CCNC(C)(C)C
inactive: [1] 79.4% | [2] 67.2% | [3] 58.4% | [4] 23.7% | [5] 94.5% | [6] 64.5% | [7] 63.6% | [8] 41% | [9] 28.6% | [11] 44.2% | [12] 83.4% | [13] 59.6% | [14] 64.6% | [15] 90.5% | [16] 24.6% | [17] 70.8% | [18] 62.3% | [19] 91.8%
active: [10] 3.79%

O=[N+]([O-])CC(c1ccccc1F)c1c[nH]c2ccccc12 (centres undefined)
inactive: [1] 57% | [2] 79.4% | [3] 88.6% | [4] 71.9% | [5] 96.8% | [6] 94.7% | [7] 59.2% | [8] 69.7% | [9] 59% | [10] 30.2% | [11] 76% | [12] 78% | [13] 96% | [14] 97.3% | [15] 119% | [16] 68.6% | [17] 77.9% | [18] 77.2% | [19] 48.2%

CCCOC(=O)N[C@H]1CCc2cc(OC)c(OC)c(OC)c2-c2ccc(SC)c(=O)cc21
active: [8] 4.23% | [9] 7.04% | [10] 4.77% | [11] 5.39% | [17] -42.1% | [18] 5.68% | [19] 5.94%
inactive: [1] 50.8% | [2] 51.5% | [3] 29.5% | [4] 38.3% | [5] 48.2% | [6] 27.8% | [7] 19.8% | [12] 23.6% | [13] 33.9% | [14] 40.5% | [15] 42.7% | [16] 17.5%

CCCNC(=O)Oc1ccc(/C(=C(\C)c2ccccc2)c2ccc(OCCCN(C)C)cc2)cc1
inactive: [1] 92.6% | [2] 80.1% | [3] 77.4% | [4] 50% | [5] 84.8% | [6] 93.3% | [7] 83.4% | [8] 75.7% | [9] 66.5% | [11] 63.4% | [12] 86.6% | [13] 80.5% | [14] 79.7% | [15] 71.9% | [16] 89.5% | [17] 83% | [18] 55.3% | [19] 77.7%
active: [10] 4.87%

COc1cc(F)c(/C=C/c2cc(/C=C/c3cc(OC)c(OC)cc3F)on2)cc1OC
inactive: [1] 76.3% | [2] 102% | [3] 91.6% | [4] 91.2% | [5] 100% | [6] 80% | [7] 90.1% | [8] 91.9% | [9] 91.1% | [10] 46.9% | [11] 68.2% | [12] 87.1% | [13] 97.6% | [14] 101% | [15] 105% | [16] 79.5% | [17] 36.1% | [18] 89.2% | [19] 89.3%

CCNC(=O)Oc1ccc(/C(=C(\C)c2ccccc2)c2ccc(OCCN3CCCCC3)cc2)cc1
inactive: [1] 82.8% | [2] 82% | [3] 65.2% | [4] 41.2% | [5] 83.3% | [6] 84.2% | [7] 38.5% | [8] 72.7% | [9] 51% | [11] 38.7% | [12] 73.6% | [13] 84.8% | [14] 65.5% | [15] 53.6% | [16] 79.9% | [17] 69.4% | [18] 57.5% | [19] 66.8%
active: [10] 4.98%

COc1cc(/C(C)=C(\c2ccc(Cl)cc2)c2ccc(OCCN3CCCC3)cc2)ccc1F
active: [10] -25.3%
inactive: [1] 98.8% | [2] 74% | [3] 70.2% | [4] 39.7% | [5] 69.3% | [6] 83.1% | [7] 65.2% | [8] 37.6% | [9] 32.6% | [11] 14.7% | [12] 69.1% | [13] 74.8% | [14] 51.8% | [15] 108% | [16] 40.4% | [17] 63% | [18] 70.5% | [19] 69.9%

COc1cc2c(=O)n(CCN(C)C)c3c4cc5c(cc4ccc3c2cc1OC)OCO5
active: [1] -65.1% | [2] -1.09% | [3] -4.74% | [4] -77.6% | [5] -76.2% | [6] -92.6% | [7] -89.5% | [8] 2.56% | [9] 3.91% | [10] 2.29% | [11] -27.7% | [13] -17.5% | [14] 5.11% | [15] -5.08% | [16] -16% | [17] -41.9% | [18] 9.24% | [19] 2.87%
inactive: [12] 11.4%

C#CCNC(=O)[C@H](Cc1ccccc1)NC(=O)[C@]12CC[C@@H](C(=C)C)[C@@H]1[C@H]1CC[C@@H]3[C@@]4(C)CCC(=O)C(C)(C)[C@@H]4CC[C@@]3(C)[C@]1(C)CC2
inactive: [1] 86.8% | [2] 79% | [3] 76% | [4] 54% | [5] 65.3% | [6] 75.7% | [7] 55.4% | [8] 65.1% | [9] 46.3% | [10] 42% | [11] 38% | [12] 86.8% | [13] 87.1% | [14] 81.6% | [15] 84.7% | [16] 89.1% | [17] 62.9% | [18] 85.1% | [19] 79.8%

O=C(CCN1CCCC1)Nc1ccc2c(Nc3ccc(Br)cc3)c3ccccc3nc2c1
active: [4] -96.8% | [5] -36.1% | [8] -15.6% | [9] -33.8% | [10] -22.6% | [11] -34.9% | [12] 5.94% | [14] -20.2% | [16] -21.1% | [17] -65.1%
inactive: [1] 97.1% | [2] 59.5% | [3] 30% | [6] 29.4% | [7] 15.3% | [13] 41.9% | [15] 57.5% | [18] 58.6% | [19] 20.3%

CCN(CC)CCCC(C)Nc1cc(O)cc2cccnc12 (centres undefined)
inactive: [1] 135% | [2] 106% | [3] 85.7% | [4] 83.4% | [5] 122% | [6] 102% | [7] 109% | [8] 108% | [9] 112% | [10] 132% | [11] 97.3% | [12] 101% | [13] 105% | [14] 84.2% | [15] 119% | [16] 154% | [17] 90.2% | [18] 73.9% | [19] 102%

O=C(/C=C(O)/C=C/c1ccc(SC(F)(F)F)cc1)/C=C/c1ccc(SC(F)(F)F)cc1
inactive: [1] 101% | [2] 111% | [3] 94.2% | [4] 73.1% | [5] 101% | [6] 102% | [7] 96% | [8] 60.7% | [9] 76.1% | [10] 40.8% | [11] 38.9% | [12] 96% | [13] 118% | [14] 97.3% | [15] 119% | [16] 80.6% | [17] 88% | [18] 98.2% | [19] 104%

COc1ccc(C(=O)Nc2cccc(C3CCc4c(cc(OC)c(OC)c4OC)O3)c2)cc1 (centres undefined)
inactive: [1] 37.9% | [2] 54.7% | [3] 69.6% | [4] 53.9% | [5] 80.8% | [6] 68.9% | [7] 54.3% | [8] 36.5% | [9] 22.5% | [10] 21.6% | [11] 23.9% | [12] 55.6% | [13] 91.1% | [14] 47.4% | [15] 51.6% | [16] 52% | [17] 35.3% | [18] 38.9% | [19] 38.5%

Nc1nc(Nc2ccccc2SSc2ccccc2Nc2nc(N)nc(-c3cccs3)n2)nc(-c2ccsc2)n1
inactive: [1] 99.1% | [2] 77.3% | [3] 27.3% | [5] 118% | [6] 65.3% | [7] 20% | [8] 60.5% | [9] 63.2% | [10] 31.3% | [11] 71.9% | [12] 76.9% | [13] 118% | [14] 70.4% | [15] 110% | [16] 58.9% | [17] 90.4% | [18] 93.3%
active: [4] -45.5% | [19] 4.43%

COc1ccc(C(=O)c2cc(C)c(OC)c(C)c2)c(OC)c1NC(C)=O
inactive: [1] 26% | [2] 56% | [3] 34.8% | [4] 40% | [5] 51.9% | [6] 24.9% | [7] 42.4% | [8] 20.8% | [9] 38.7% | [10] 29.3% | [11] 21.2% | [12] 16.9% | [13] 37.8% | [14] 61.6% | [15] 11% | [16] 31.5% | [18] 14.4%
active: [17] 5.93% | [19] 0.837%
